± gives the standard deviation. Over roughly 6,600 sequences, “pre-steady-state target cleavage rate” has its median near 0.07; the highest 2% begin near 0.72. Only a selection was taken, and the highest values are over-represented in it overall.
tested on: MIWI (PIWIL1) piRISC loaded with Kctd7 piRNA (30 nt); experiment: pre-steady-state target cleavage rate (min^-1); MIWI and MILI are mouse PIWI proteins and EfPiwi is from a freshwater sponge; tags in brackets are library labels; higher = faster piRNA-guided slicing of the target; settings: guide: Kctd7 piRNA 5'p-UGUUAAUCUCUCAGAGAAGGUGACAGUGAU; auxiliary factor: 500 nM mouse GTSF1
Method: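 Cleave-'n-Seq: a library of target RNAs (target site embedded in constant flanks, ACAGCATTCCGCGTTAGTGATATCCG... 5' flank; DNA-blocked outside the site) at 0.1 nM was incubated with 1 nM active mouse MILI or MIWI piRISC (synthetic 5'-monophosphorylated piRNA guide) with or without 500 nM mouse GTSF1 at 33 °C for 1 min to 16 h. Uncleaved targets were sequenced and normalised to non-target controls, and the pooled three trials were fitted to a burst-and-steady-state model to give the pre-steady-state cleavage rate (min^-1; k3 is constrained to at most 1e-4). Sequence is the target site only; target names encode pairing extent (gX:gY) and contiguous / 1-mismatch / 2-mismatch / bulge geometry. Fits with R² ≤ 0 are excluded.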

| Sequence | pre-steady-state target cleavage rate |
| --- | --- |
| UAGUGAGUCAGCCUUCUCUGAGAGAUUAACA | 0.176 ± 0.02 |
| UAGACUGUCACCUCCUCUGAGAGAUUAACA | 0.744 ± 0.035 |
| UUCUCUGUCACCUUCUCUGAGAGUUUAACA | 0.517 ± 0.07 |
| UAGACUGUCACCUUCUCUGAGAAGAUUAACA | 0.0399 ± 0.0084 |
| AUGACUGUCACCUUCUCUGUGAGAUUAACA | 0.278 ± 0.013 |
| UAGACUCACACCUUCUCUGAGAGAUUAUGA | 0.0733 ± 0.015 |
| UAGUGAGACACCUACUCUGAGAGAUUAACA | 0.399 ± 0.03 |
| UAGUGACUCUACCUUCUCUGAGAGAUUAACA | 0.122 ± 0.014 |
| UAGUCUGUCACCUUCUCUGAGAGAUUAGACA | 0.138 ± 0.041 |
| UUCACUGUCUCCUUCUCUGAGAGAUUAACA | 0.685 ± 0.036 |
| UAGACUGUCGACCUUCUCUGAGAGAUUAACA | 0.121 ± 0.013 |
| UAGUGACACACCAUUCUCUGAGAGAUUAACA | 0.245 ± 0.022 |
| UAGUGACAGUCCUUCUCUGAGAGAUAAUCA | 0.00284 ± 0.0022 |
| AUUACUGUCACCUUCUCUGAGAGAUUAACA | 0.713 ± 0.032 |
| UAGUCUGUCACCUUCGCUGAGAGAUUAACA | 0.416 ± 0.035 |
| UUCACUGUCUGCUUCUCUGAGAGAUUAACA | 0.639 ± 0.038 |
| UAGUCUGUCACCAUUCUCUGAGAGAUUAACA | 0.601 ± 0.03 |
| UUCACUGUCACGCUUCUCUGAGAGAUUAACA | 0.51 ± 0.02 |
| AUCACUGUCACUUUCUCUGAGAGAUUAACA | 0.794 ± 0.04 |
| UAGACUGUCAGCUUCUCUGAGAGUUUAACA | 0.0686 ± 0.011 |
| UUCACUGUCACCUUCUCUGACGAGAUUAACA | 0.0334 ± 0.0098 |
| UACACAGUCACGUUCUCUGAGAGAUUAACA | 0.679 ± 0.035 |
| AUCACUGUCGCCUUCUCUGAGAGAUUAACA | 0.819 ± 0.053 |
| UACAGUGUCACCAUCUCUGAGAGAUUAACA | 0.592 ± 0.036 |

| Sequence | pre-steady-state target cleavage rate |
| --- | --- |
| UACUCUGUCACCUUCUCUGAGAGAUUUUGA | 0.0843 ± 0.017 |
| UACUCUGUCACCAUCUCUGAGAGAUUAACA | 0.69 ± 0.036 |
| UAGUGAGUCACCUUGUCUGAGAGUUUAACA | 0.0617 ± 0.013 |
| AUCACUGUCUGCUUCUCUGAGAGAUUAACA | 0.74 ± 0.042 |
| UACACUGUCACCUUCUCUGAGAGAUUACCA | 0.152 ± 0.024 |
| UAGUCUGUCACCUCUCUGAGAGAUUAACA | 0.447 ± 0.048 |
| UAGUGAGUCACCUUGCUCUGAGAGAUUAACA | 0.332 ± 0.07 |
| AACACUGUCACCUUCUCUGAGAGAUAUUGA | 0.0742 ± 0.021 |
| AUGACUGUCACCUUCUCUGAGAGAUUAACA | 0.771 ± 0.037 |
| UAGUCUGUCACCUUCUGUCAGAGAUUAACA | 0.01 ± 0.0034 |
| UUCACUGUCACCAUCUCUGUGAGAUUAACA | 0.215 ± 0.015 |
| AUCACUGUCACCUUCUCUGAGAGAGUUAACA | 0.651 ± 0.088 |
| UACACUGUCACCUUCUGUGUGAGAUUAACA | 0.0849 ± 0.012 |
| UAGUGAGUCUCCUUCUCUGAGAGAUUUACA | 0.0124 ± 0.0051 |
| UAGUGUCUCACCUUCUCUGAGAGAUUAUCA | 0.239 ± 0.033 |
| UAGUGACAGACCUUCACUGAGAGUUUAACA | 0.0305 ± 0.011 |
| UUCCCUGUCACCUUCUCUGAGAGAUUAACA | 0.502 ± 0.037 |
| UUCACUCUCACCUUCUCUGAGAGAUUAACA | 0.54 ± 0.028 |
| UUGAGUGUCACCUUCUCUGAGAGAUUAACA | 0.763 ± 0.034 |
| AUCACUGUCACCUUCUCUGAGAGAAUUAACA | 0.738 ± 0.13 |
| AUCACUGUCAGCUUCUCUGAGAGAUUAACA | 0.802 ± 0.044 |
| UAGUGACUCACGUUCUCUGAGAGAUAAACA | 0.119 ± 0.022 |
| AUCACUGUCACCUUGUCUGAGAGAUAAACA | 0.552 ± 0.085 |
| GUCACUGUCACCUUCUCUGAGAGAUUAACA | 0.763 ± 0.04 |

| Sequence | pre-steady-state target cleavage rate |
| --- | --- |
| UUCACUGUCACCUUCUCUGAGAGAUUAACA [g2:g29:cont:t1A] | 0.717 ± 0.03 |
| UUCACUGUGCACCUUCUCUGAGAGAUUAACA | 0.606 ± 0.05 |
| UUCACUGUACACCUUCUCUGAGAGAUUAACA | 0.655 ± 0.033 |
| UUUACUGUCACCUUCUCUGAGAGAUUAACA | 0.708 ± 0.026 |
| UUCUGAGUCACCUUCUCUGAGAGAUUAACA | 0.657 ± 0.059 |
| UACACUCUCACCUUCUCUGUGAGAUUAACA | 0.141 ± 0.014 |
| UAGACUGUCACCUUCUCUGAGAGAUUAACG [g2:g27:cont:t1G] | 0.674 ± 0.034 |
| UAGUGACACACCUUCACUGAGACAUUAACA | 0.17 ± 0.029 |
| AUCACUGUCACCUUCUCUGAGAGAUUAACC [g2:g30:cont:t1C] | 0.387 ± 0.032 |
| UACACUGUUCACCUUCUCUGAGAGAUUAACA | 0.614 ± 0.025 |
| UACAGUGUCACCUACUCUGAGAGAUUAACA | 0.585 ± 0.038 |
| UAGUCUGUCACCUUCUCAGAGAGAUUUUGA | 0.0587 ± 0.02 |
| UAGUCUGUGACCUUCUGUGAGAGAUUAACA | 0.399 ± 0.028 |
| UUCACUGUCACCGUCUCUGAGAGAUUAACA | 0.509 ± 0.022 |
| UAGUGACUCACGUUCUCUGACAGAUUAACA | 0.00367 ± 0.0032 |
| UAGUGAGUCACCUUAUCUGAGAGAUUAACA | 0.363 ± 0.02 |
| UUCACUGUCAGCUUCUCUGAGAGAUUAUCA | 0.24 ± 0.027 |
| AUCAGACUCACCUUCUCUGAGAGAUUAAGA | 0.159 ± 0.028 |
| UUGACUGUCACCUUCUCUGUGAGAUUAACA | 0.267 ± 0.011 |
| UAGACUAGUCACCUUCUCUGAGAGAUUAACA | 0.756 ± 0.049 |
| UUCCUGUCACCUUCUCUGAGAGAUUAACA | 0.633 ± 0.037 |
| UUAACUGUCACCUUCUCUGAGAGAUUAACA | 0.581 ± 0.022 |
